Here are results for 32 compounds from ChEMBL document CHEMBL1157539, “Thousands of chemical starting points for antimalarial lead identification” (Nature, 2010).

The structures appear in SMILES notation.

What all share (type): functional
Experiment [1] relates to Plasmodium falciparum. The experiment can be described thus: GSK_TCMDC: Inhibition of Plasmodium falciparum 3D7 in whole red blood cells, using parasite LDH activity as an index of growth. Test compounds present at 2uM.
For experiment [2], the system named is Plasmodium falciparum. The experiment can be described thus: GSK_TCMDC: Inhibition of Plasmodium falciparum Dd2 in whole red blood cells, using parasite LDH activity as an index of growth. Test compounds present at 2uM.
The subject of experiment [3] is HepG2. Put plainly: GSK_TCMDC: Percent inhibition of human HepG2 cell line. Test compounds present at 10uM.

For `O=C(O)c1cc(C(F)(F)F)co1`, the Inhibition in experiment [1] turned out to be 96%; in experiment [2], 19%; in experiment [3], 0%.
As to `Cc1ccc(NC(=O)c2cnc(N3CCN(c4ccncc4)CC3)c(Cl)c2)cc1.O=C(O)C(F)(F)F`, the Inhibition in experiment [1] is 94%; in experiment [2], 24%; in experiment [3], 25%.
As for `Cc1ccc2c(=NN=Cc3ccc(Cl)cc3)cc(C)[nH]c2c1`, the results for the Inhibition in experiment [1], in experiment [2] and in experiment [3] were 100%, 34% and 0%, respectively.
The matching figures for `CCCN(Cc1ccc(C)cc1)Cc1cc(=O)c2cc(Cl)ccc2[nH]1`: 86%, 91% and 51%.
On to `S=C(NCCN1CCOCC1)Nc1ccccc1`, for which the figures for the Inhibition in experiment [1], in experiment [2] and in experiment [3] were 94%, 1% and 3%, respectively.
With `Br.CC1(C)NC(N)=NC(=N)N1OCCSc1ccccc1`, the Inhibition in experiment [1] was found to be 95%; in experiment [2] it was 95%; in experiment [3], 68%.
In the case of `COc1ccc(NS(=O)(=O)c2ccccc2Br)cc1N1CCN(C)CC1.Cl`, the Inhibition in experiment [1] is 94%; in experiment [2], 3%; in experiment [3] it was 2%.
On to `Br.Oc1ccc(CCNCCCCCCNCCc2ccc(Br)cc2)cc1O`, for which the Inhibition in experiment [1] was 99%; in experiment [2], 5%; in experiment [3], 2%.
Take `Cc1ccc(C(=O)NCC2CCN(c3ccc(C(F)(F)F)cc3NC(=O)c3ccco3)CC2)cn1`: the results for the Inhibition in experiment [1], in experiment [2] and in experiment [3] were 91%, 73% and 9%, respectively.
For `CS(=O)(=O)c1ccc2c(c1)CCN(CCC1CCC(NC(=O)c3cc4cccc(Br)c4[nH]3)CC1)CC2` (stereo unspecified) the same measures were 92%, 7% and 27%.
`CCc1ccc(S(=O)(=O)Nc2ccc(CCN(C)C3CCN(C)CC3)cc2)cc1`: the Inhibition was determined as 86% in experiment [1], 9% in experiment [2] and 25% in experiment [3].
As to `COc1ccc(-n2ccnc2SCC(=O)Nc2cc(C(F)(F)F)ccc2Cl)c(OC)c1`, the Inhibition in experiment [1] is 98%; in experiment [2] it was 76%; in experiment [3] it was 0%.
The matching figures for `Cc1onc(-c2ccc(Cl)cc2)c1-c1ccnn1S(=O)(=O)c1ccc(Cl)cc1`: 100%, 99% and 0%.
On to `CC(=O)/N=C1\N=C(NC(C)=O)NC(C)(C)N1OCCCOc1ccc(Cl)c(Cl)c1`, for which the Inhibition in experiment [1] was found to be 96%; in experiment [2], 94%; in experiment [3], 65%.
On to `Cc1c(-c2cccc(C(C)(C)NCCCN3CCCCC3)c2)cnc(N)c1C.Cl`, for which the Inhibition is listed as 95% in experiment [1], 2% in experiment [2] and 5% in experiment [3].
In the case of `O=C(Nc1cccc(-c2cccc(-c3nc4ccccc4[nH]3)c2)c1)Nc1ccc(Cl)c(Cl)c1`, the values for the Inhibition in experiment [1], in experiment [2] and in experiment [3] were 100%, 98% and 78%, respectively.
`CCN(CC)CCN(Cc1ccc(-c2ccc(C(F)(F)F)cc2)cc1)C(=O)Cn1c(CCc2cccc(F)c2F)nc(=O)c2sccc21.O=C(O)C(O)C(O)C(=O)O`: the Inhibition in experiment [1] amounted to 96%; in experiment [2], 70%; in experiment [3], 70%.
`O=C(Nc1cccc(C(F)(F)F)c1)Nc1nc2ccc([N+](=O)[O-])cc2s1`: the results for the Inhibition in experiment [1], in experiment [2] and in experiment [3] were 100%, 76% and 81%, respectively.
The matching figures for `Br.CC(CON1C(N)=NC(N)=NC1(C)C)c1ccc(Cl)cc1Cl` (stereo unspecified): 97%, 95% and 64%.
The matching figures for `COc1ccc(NC(C)C(=O)Nc2ccc(Br)cc2)cc1S(=O)(=O)N1CCCCC1` (stereo unspecified): 99%, 97% and 2%.
With `CC(C)CC(C)NC(=O)C1Cc2c([nH]c3ccc(F)cc23)C2(CCN(Cc3ccccc3)CC2)N1` (stereo unspecified), the Inhibition was found to be 97% in experiment [1], 49% in experiment [2] and 18% in experiment [3].
The matching figures for `Cl.NCC(=O)Nc1cccc(Nc2nccc(-c3c(-c4cccc(NC(=O)c5ccccc5)c4)nn4ccccc34)n2)c1`: 96%, 87% and 45%.
With `CN(C)Cc1cccc(CNC(=O)c2sccc2OCc2ccc(Cl)cc2)c1`, the Inhibition turned out to be 90% in experiment [1], 88% in experiment [2] and 7% in experiment [3].
Turning to `CC(C)NC(=N)NN=Cc1ccc(Cl)c(Cl)c1`, the Inhibition turned out to be 100% in experiment [1], 12% in experiment [2] and 0% in experiment [3].
`COc1ccc2nccc([C@H](O)CN3CCC(NCc4ccc5c(c4C)OCCO5)CC3)c2n1.Cl`: the Inhibition in experiment [1] came to 94%; in experiment [2], 6%; in experiment [3], 26%.
For the compound `Cc1cc(F)ccc1N(c1nc(-c2cc(Cl)ccc2Cl)cs1)C1CCNC1.O=C(O)C(F)(F)F` (stereo unspecified), the Inhibition in experiment [1] came to 99%; in experiment [2], 3%; in experiment [3], 19%.
As for `CCCCCC1c2[nH]c3ccccc3c2CCN1C(=O)OCc1ccccc1` (stereo unspecified), the Inhibition in experiment [1] is on record as 93%; in experiment [2], 68%; in experiment [3], 3%.
On to `COc1ccc(C(=C(C)CC(C)C(=O)O)c2ccccc2)cc1` (stereo unspecified), for which the Inhibition was 95% in experiment [1], 0% in experiment [2] and 6% in experiment [3].
As for `Fc1ccc2[nH]c3c(NCCCN4CCOCC4)ncnc3c2c1`, the Inhibition in experiment [1] was determined as 98%; in experiment [2], 2%; in experiment [3] it was 14%.
For `CCn1c(CN2CCN(Cc3ccccc3)CC2)nc2cc(NC(=O)c3cccs3)ccc21` the same measures were 97%, 95% and 0%.
For the compound `O=C(Nc1cccc(CN2CCCN(Cc3ccc4c(c3)OCO4)CC2)c1)c1ccc(-c2ccccc2)cc1.O=C(O)C(F)(F)F`, the results for the Inhibition in experiment [1], in experiment [2] and in experiment [3] were 90%, 19% and 48%, respectively.
With `O=C(O)C(F)(F)F.O=S(=O)(NC1CCCCN(Cc2ccccc2O)C1)c1ccc(C(F)(F)F)cc1` (stereo unspecified), the values for the Inhibition in experiment [1], in experiment [2] and in experiment [3] were 84%, 39% and 1%, respectively.

A word on the Inhibition: it is how much of the control response was suppressed. Low readings indicate a response near the control, high ones a response far below the control.
